This is an account of results in paper PMC12820563, “FoxP3 forms a head-to-head dimer in vivo and stabilizes its multimerization on adjacent microsatellites”.

Over roughly 16,000 sequences, “rpm ratio (pull-down/input)” has its median near 0.94; the highest 2% begin near 1.7. For the sample, the highest values were picked, then their nearest neighbours and some sequences at random.

For the test, the target named is T1, MBP-FoxP1dN (Mus musculus, UniProt P58462 326-579).
T1 sequence: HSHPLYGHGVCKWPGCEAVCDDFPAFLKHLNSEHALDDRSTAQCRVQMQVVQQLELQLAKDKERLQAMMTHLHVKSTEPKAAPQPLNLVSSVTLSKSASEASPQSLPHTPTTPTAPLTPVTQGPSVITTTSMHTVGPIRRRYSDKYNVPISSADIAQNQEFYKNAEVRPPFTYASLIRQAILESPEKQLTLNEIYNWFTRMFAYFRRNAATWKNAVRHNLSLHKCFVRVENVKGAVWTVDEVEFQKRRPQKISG
In words: PD-seq (MBP pull-down with sequencing); 20 mM Tris-HCl pH 7.5, 100 mM NaCl, 1.5 mM MgCl2, 0.4 uM protein, 0.1 uM dsDNA library, 30 min, room temperature, amylose pull-down; high values mean tight binding. Conditions: protein: recombinant; tags: His6-MBP; chain copies: 2; dsDNA, one strand shown. In short, it runs like this: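 Amylose resin was used to capture complexes formed during 30 min at room temperature in Tris pH 7.5 buffer with NaCl and MgCl2 between 0.4 µM His6-MBP-tagged mouse FoxP3 or FoxP1 fragment lacking the N-terminus, expressed in E. coli, and 0.1 µM Klenow-filled double-stranded degenerate DNA library. After three washes, the DNA was released with proteinase K, barcoded by PCR and sequenced on Illumina. Binding is pooled-replicate reads-per-million enrichment, pull-down over input.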
As to “GATGATTGTTCTCCCAGCTGATGAATTTCTATGATCGAGTAAACAAATTTTCCTAATCTTTCTGTTCAAGCGCCATCTAC”, the binding signal was 0.89 RPM ratio (pull-down/input).

For “GATGATTGTTCTCCCAGCTGATGAATTCATCGTCTCGAGTAAACAAATTTTCCTAATCTTTCTGTTCAAGCGCCATCTAC”, the binding signal was 0.784 RPM ratio (pull-down/input).

As to “GATGATTGTTCTCCCAGCTGATGAATTTTGCTTTTCGAGTAAACAAATTTTCCTAATCTTTCTGTTCAAGCGCCATCTAC”, the binding signal is 1.49 RPM ratio (pull-down/input).

Consider “GATGATTGTTCTCCCAGCTGATGAATTATGACAATCGAGTAAACAAATTTTCCTAATCTTTCTGTTCAAGCGCCATCTAC”, for which the binding signal is 1.38 RPM ratio (pull-down/input).

For “GATGATTGTTCTCCCAGCTGATGAATTCTGGAGATCGAGTAAACAAATTTTCCTAATCTTTCTGTTCAAGCGCCATCTAC”, the binding signal was 0.812 RPM ratio (pull-down/input).

Turning to “GATGATTGTTCTCCCAGCTGATGAATTAGTGTTTTCGAGTAAACAAATTTTCCTAATCTTTCTGTTCAAGCGCCATCTAC”, the binding signal was 2.42 RPM ratio (pull-down/input).

With “GATGATTGTTCTCCCAGCTGATGAATTGCCGTGCTCGAGTAAACAAATTTTCCTAATCTTTCTGTTCAAGCGCCATCTAC”, the binding signal is 0.904 RPM ratio (pull-down/input).

Consider “GATGATTGTTCTCCCAGCTGATGAATTCATGATGTCGAGTAAACAAATTTTCCTAATCTTTCTGTTCAAGCGCCATCTAC”, for which the binding signal was 1.21 RPM ratio (pull-down/input).

On to “GATGATTGTTCTCCCAGCTGATGAATTGTTATCATCGAGTAAACAAATTTTCCTAATCTTTCTGTTCAAGCGCCATCTAC”, for which the binding signal is 1.73 RPM ratio (pull-down/input).

As for “GATGATTGTTCTCCCAGCTGATGAATTTATTGGCTCGAGTAAACAAATTTTCCTAATCTTTCTGTTCAAGCGCCATCTAC”, the binding signal is 1.09 RPM ratio (pull-down/input).

As for “GATGATTGTTCTCCCAGCTGATGAATTTGGTTGGTCGAGTAAACAAATTTTCCTAATCTTTCTGTTCAAGCGCCATCTAC”, the binding signal was 0.868 RPM ratio (pull-down/input).

Regarding “GATGATTGTTCTCCCAGCTGATGAATTATTATCATCGAGTAAACAAATTTTCCTAATCTTTCTGTTCAAGCGCCATCTAC”, the binding signal was 1.38 RPM ratio (pull-down/input).

Take “GATGATTGTTCTCCCAGCTGATGAATTTTGATATTCGAGTAAACAAATTTTCCTAATCTTTCTGTTCAAGCGCCATCTAC”: the binding signal was 1.19 RPM ratio (pull-down/input).

As to “GATGATTGTTCTCCCAGCTGATGAATTGTATATATCGAGTAAACAAATTTTCCTAATCTTTCTGTTCAAGCGCCATCTAC”, the binding signal is 1.6 RPM ratio (pull-down/input).

Regarding “GATGATTGTTCTCCCAGCTGATGAATTTACCTCCTCGAGTAAACAAATTTTCCTAATCTTTCTGTTCAAGCGCCATCTAC”, the binding signal is 1.07 RPM ratio (pull-down/input).

“GATGATTGTTCTCCCAGCTGATGAATTTGTTATCTCGAGTAAACAAATTTTCCTAATCTTTCTGTTCAAGCGCCATCTAC”: the binding signal was 1.76 RPM ratio (pull-down/input).

For the sequence “GATGATTGTTCTCCCAGCTGATGAATTGTACTCATCGAGTAAACAAATTTTCCTAATCTTTCTGTTCAAGCGCCATCTAC”, the binding signal is 1.04 RPM ratio (pull-down/input).

In the case of “GATGATTGTTCTCCCAGCTGATGAATTCTCTCCCTCGAGTAAACAAATTTTCCTAATCTTTCTGTTCAAGCGCCATCTAC”, the binding signal was 0.835 RPM ratio (pull-down/input).

For “GATGATTGTTCTCCCAGCTGATGAATTGTTGTAATCGAGTAAACAAATTTTCCTAATCTTTCTGTTCAAGCGCCATCTAC”, the binding signal is 1.96 RPM ratio (pull-down/input).

As to “GATGATTGTTCTCCCAGCTGATGAATTATCTGTATCGAGTAAACAAATTTTCCTAATCTTTCTGTTCAAGCGCCATCTAC”, the binding signal was 1.1 RPM ratio (pull-down/input).

Regarding “GATGATTGTTCTCCCAGCTGATGAATTATTGTATTCGAGTAAACAAATTTTCCTAATCTTTCTGTTCAAGCGCCATCTAC”, the binding signal was 1.99 RPM ratio (pull-down/input).

Turning to “GATGATTGTTCTCCCAGCTGATGAATTTCTGTCATCGAGTAAACAAATTTTCCTAATCTTTCTGTTCAAGCGCCATCTAC”, the binding signal was 1.15 RPM ratio (pull-down/input).

On to “GATGATTGTTCTCCCAGCTGATGAATTTGTACGCTCGAGTAAACAAATTTTCCTAATCTTTCTGTTCAAGCGCCATCTAC”, for which the binding signal was 1.13 RPM ratio (pull-down/input).

Turning to “GATGATTGTTCTCCCAGCTGATGAATTCAAACAATCGAGTAAACAAATTTTCCTAATCTTTCTGTTCAAGCGCCATCTAC”, the binding signal is 1.81 RPM ratio (pull-down/input).
